Reference: PubChem BioAssay (EPA / NIEHS)
“And” between values parts separate entries of the source, which are not always exact repeats. Equal entries are not always repeated. The source made the active and inactive calls. Rule for the calls: active = hit-call score of the fitted dose curve at least 0.9, where 1 is the maximum; inactive = score below 0.9.

System: not listed separately
Test: CCTE_Deisenroth_DEVTOX-GLR_Pluri_CellCount: Viability Assessment in CCTE's DevTox GLR-Pluri Assay Evaluation of Total Cell Counts, Deisenroth Lab (AID 2284430)
In short: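 Cytotoxicity readout: fluorescent nuclei counts by high-content imaging, expressed as percent change relative to 0.2% DMSO. Human RUES2-GLR pluripotent line differentiated 48 h, dosed twice at 24-h intervals across 1 nM - 200 uM (10 points).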

| Structure (SMILES) | outcome | AC50 |
| --- | --- | --- |
| CC(=O)CC(c1ccccc1)c1c(O)c2ccccc2oc1=O (stereo unspecified) | inactive | – |
| Cc1cn([C@H]2C=C[C@@H](CO)O2)c(=O)[nH]c1=O | inactive | – |
| O=C(O)c1cccnc1 | inactive | – |
| O=C1NC(=O)C(c2ccccc2)(c2ccccc2)N1 | – | 100 µM (active) |

System: TTR (gene 7276)
Test: CCTE_GLTED_hTTR_0.125uM: CCTE's human Transthyretin (hTTR) Inhibition Assay, with 0.125uM TTR, Great Lakes Toxicology and Ecology Division (GLTED) Lab (AID 2284431);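 note: hits lower the fluorescence signal relative to DMSO baseline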
In short: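 Cell-free displacement of ANSA probe from 0.125uM TTR after 2 h incubation with chemical. Fluorescence read at 380 nm excitation/475 nm emission; loss of signal relative to DMSO indicates T4-site displacement.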

| Structure (SMILES) | AC50 |
| --- | --- |
| Cc1cc(Cc2ccc(N)c(C)c2)ccc1N | 9.71 µM (active) |
| CC(=O)CC(c1ccccc1)c1c(O)c2ccccc2oc1=O (stereo unspecified) | 7.34 µM (active) and 4.39 µM (active) |
| O=C(O)c1[nH]n(-c2ccc(S(=O)(=O)O)cc2)c(=O)c1N=Nc1ccc(S(=O)(=O)O)cc1 | 17.8 µM (active) |
| O=Cc1ccccc1C=O | 0.121 µM (active) |
| O=C1c2c(O)cccc2Cc2cccc(O)c21 | 22 µM (active) |
| O=C1OC(c2ccc(O)cc2)(c2ccc(O)cc2)c2ccccc21 | 0.056 µM (active) |
| CCCCc1nc2cccnc2n1Cc1ccc(-c2ccccc2-c2nnn[nH]2)cc1 | 7.22 µM (active) |
| Cc1c(C)c2c(c(C)c1O)CCC(C)(COc1ccc(CC3SC(=O)NC3=O)cc1)O2 (stereo unspecified) | 2.31 µM (active) |
| CCCCCCCCCCCCCCOS(=O)(=O)O | 1.9 µM (active) |
| O=C(NS(=O)(=O)/C=C/c1cccs1)c1ccc(F)cc1Br | 7.75 µM (active) |
| CCC(C)N(C)C(=O)c1cc2ccccc2c(-c2ccccc2Cl)n1 (stereo unspecified) | 27.1 µM (active) |
| S=c1[nH]c2ccccc2s1 | 4.06 µM (active) |
